# Test results reported in article PMC4336329 (PLoS ONE, 2015).
# Out of some 310,000 compounds screened, about 14,000 (4.5%) showed an effect of 50% or more. Effects have a minus sign here. What follows is part of a selection rich in strong results, with near analogues and random picks from the rest.
# Molecular target: human ether-à-go-go-related gene (hERG) potassium channel (human, UniProt Q12809)
# Experiment: primary screen, population patch clamp on CHO cells stably expressing hERG; higher = less effect of the substance
# 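Also: peak tail current of the secondary pulse compared with the same well before compound.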
# Chain of human ether-à-go-go-related gene (hERG) potassium channel (Q12809 whole entry, looked up): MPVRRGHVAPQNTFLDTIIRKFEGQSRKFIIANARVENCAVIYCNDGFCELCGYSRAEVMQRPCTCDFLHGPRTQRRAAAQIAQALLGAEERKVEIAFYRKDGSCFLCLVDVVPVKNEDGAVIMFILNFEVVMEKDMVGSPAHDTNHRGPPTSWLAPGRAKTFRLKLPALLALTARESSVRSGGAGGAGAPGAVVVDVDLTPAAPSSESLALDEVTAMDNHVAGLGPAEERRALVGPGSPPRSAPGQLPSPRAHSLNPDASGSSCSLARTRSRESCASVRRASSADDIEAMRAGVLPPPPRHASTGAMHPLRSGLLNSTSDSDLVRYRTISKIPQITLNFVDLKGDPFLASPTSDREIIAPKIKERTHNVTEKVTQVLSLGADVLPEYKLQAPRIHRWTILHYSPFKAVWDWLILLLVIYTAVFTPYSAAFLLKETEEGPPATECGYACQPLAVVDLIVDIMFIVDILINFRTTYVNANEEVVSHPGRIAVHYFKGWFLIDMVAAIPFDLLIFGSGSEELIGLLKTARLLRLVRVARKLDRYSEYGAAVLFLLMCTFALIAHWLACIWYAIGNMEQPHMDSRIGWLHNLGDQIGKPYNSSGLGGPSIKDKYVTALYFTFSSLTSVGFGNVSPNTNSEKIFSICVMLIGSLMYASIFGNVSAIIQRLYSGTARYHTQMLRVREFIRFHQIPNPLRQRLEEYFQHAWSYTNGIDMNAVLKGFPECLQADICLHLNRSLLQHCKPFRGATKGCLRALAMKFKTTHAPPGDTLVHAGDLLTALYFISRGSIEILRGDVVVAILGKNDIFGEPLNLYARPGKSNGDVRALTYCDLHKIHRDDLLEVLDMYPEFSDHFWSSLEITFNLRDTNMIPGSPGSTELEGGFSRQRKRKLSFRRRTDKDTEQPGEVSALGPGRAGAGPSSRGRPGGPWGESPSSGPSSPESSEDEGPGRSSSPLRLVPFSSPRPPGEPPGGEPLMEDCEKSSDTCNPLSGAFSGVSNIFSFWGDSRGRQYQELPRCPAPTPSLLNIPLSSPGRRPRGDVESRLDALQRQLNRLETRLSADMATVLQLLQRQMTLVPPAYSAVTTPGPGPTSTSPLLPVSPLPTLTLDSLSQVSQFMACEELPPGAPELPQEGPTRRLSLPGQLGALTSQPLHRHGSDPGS
row,Structure (SMILES),"hERG current change (%, negative = inhibition) at 10uM [%]"
1,Cc1ccc(OCCC(=O)OCC(=O)Nc2ccc3[nH]c(=O)[nH]c3c2)cc1,-20.3
2,CCNC(=O)c1ccccc1NC(=O)c1cccc(S(=O)(=O)N2CCOCC2)c1,-71.5
3,CCN(CC)C(=O)CSc1nc2c(sc(=S)n2CC)c(=O)n1-c1ccccc1,-66.9
4,Cc1ccc(NC(=O)c2cc(-c3ccccc3)n[nH]2)cc1,18.3
5,Clc1ccc(OCCCc2nc(-c3ccncc3)no2)c(Cl)c1,-0.0206
6,O=C(Oc1cccc([N+](=O)[O-])c1)N1CCCCC1,-0.619
7,Cn1c(Cn2c(=O)sc3ccccc32)nnc1SCC(=O)NCc1ccccc1,-0.25
8,Cc1cc(C)cc(OCCNC(=O)CCc2ccccc2)c1,4.83
9,CCn1cc(C(=O)NCC2CCCO2)c2cc(OC)c(OC)cc2c1=O (centres unmarked),19.4
10,CC1CC(C)CN(CC(O)COC2CC(C)CC(C)(C)C2)C1.Cl (centres unmarked),-32.3
11,CCN1C(=O)C(CC(=O)Nc2ccc(F)cc2)N(Cc2cccs2)C1=S (centres unmarked),-48.9
12,COCCN(Cc1cccs1)S(=O)(=O)c1ccc(-c2ccc(=O)[nH]n2)s1,-46.8
13,CCn1cc([N+](=O)[O-])c(C(=O)N2N=C(c3ccccc3)CC2c2ccc([N+](=O)[O-])cc2)n1 (centres unmarked),-37.2
14,Nn1c(SCC(=O)N2CCCc3ccccc32)nnc1-c1ccccc1,2.21
15,COc1ccc(-c2nc(CS(=O)CC(=O)NCCN3CCCCC3C)c(C)o2)cc1OC (centres unmarked),16.8
16,COc1ccc(C(=O)/C=C2\NCCc3cc(OC)c(OC)cc32)cc1OC,11.6
17,COc1ccc(N2CCN(Cc3nnnn3C3CCCCC3)CC2)cc1,6.34
18,O=C(NCCC(c1ccccc1)c1ccccc1)c1cccs1,-14.2
19,CCC1Oc2ccc(C)cc2N(CC(=O)NC2CCCCC2)C1=O (centres unmarked),5.8
20,O=C(NCCCN1CCOCC1)c1ccc(S(=O)(=O)Nc2cccc(C(F)(F)F)c2)cc1,-12.8
21,O=C(Cn1c(=O)n2ncnc2c2c3c(sc21)CCCC3)c1ccccc1,-20.1
22,O=C(c1ccc(C#Cc2ccccc2)o1)N1CCN(c2ccccn2)CC1,-6.76
23,O=C(CCCC(=O)N(CC(=O)NC1CCCCC1)c1ccc(F)cc1)Nc1ccccn1,7.12
24,COCCSc1ccccc1C(=O)Nc1ccccc1C(C)C,3.89
25,Cc1cc(CN2CCCC(CO)(Cc3cccc(Cl)c3)C2)n[nH]1 (centres unmarked),-43.2
26,CCOC(=O)c1c(C)[nH]c(C)c1S(=O)(=O)NC(CC)CN1CCOCC1 (centres unmarked),7.32
27,CNc1ccc(NC(C)=O)cc1[N+](=O)[O-],1.68

row,Structure (SMILES),"hERG current change (%, negative = inhibition) at 10uM [%]"
1,COc1cc(C(=O)Nc2ccccc2N2CCN(S(C)(=O)=O)CC2)cc(OC)c1OC,-29.9
2,COc1ccc(N(CC(=O)N2CCN(C)CC2)S(=O)(=O)c2cc(C)ccc2OC)cc1Cl,-60.3
3,COc1ccc(NS(=O)(=O)c2cccc(C(=O)N(C)Cc3ccc(SC)cc3)c2)cc1,-9.93
4,CCOC(=O)C1(Cc2ccc(Cl)cc2)CCN(C(=O)CCc2cnccn2)CC1,-50
5,COc1ccc(-c2c(C(C)=O)c(C)nc3sc4c(=O)[nH]nnc4c23)cc1,8.95
6,CCc1ccc(Nc2n[n+](-c3ccccc3)c(-c3cccc(Cl)c3Cl)s2)cc1.[Cl-],-1.43
7,CCCNC(=S)Nc1ccc(Oc2ccccc2)cc1,-10.8
8,COc1ccc(N2C(=O)CSC2c2cccs2)cc1 (centres unmarked),-3.37
9,COc1ccc(C(=O)N(Cc2ccccc2)c2cccc(C)c2)cc1S(=O)(=O)N1CCOCC1,-35.8
10,CC(=O)Nc1ccc(/C(C)=N/NC(=O)CN(c2ccccc2Br)S(C)(=O)=O)cc1,-4.13
11,O=C1NC(c2ccccc2)=C(c2ccc3ccccc3n2)C(c2ccccc2)N1 (centres unmarked),6.13
12,O=C(CSc1ccc(-c2nc3ccccc3[nH]2)cn1)N1CCN(C(=O)c2ccco2)CC1,-68.4
13,COc1ccc(CCNC(=O)C2Cc3ccccc3C(=O)O2)cc1 (centres unmarked),-1.35
14,O=C(NCc1ccco1)/C(=C/C=C\c1ccccc1)NC(=O)c1ccc(Br)o1,-59.6
15,CC1(C)C(C=C(Cl)Cl)C1C(=O)Nc1ccc([N+](=O)[O-])cc1 (centres unmarked),18.9
16,CCOC(=O)c1c(CN(CC)CC)oc2ccc(OC)cc12,-61.9
17,O=C(NCC1CCN(C(=O)c2cccc([N+](=O)[O-])c2)CC1)c1cccc([N+](=O)[O-])c1,-53.5
18,COc1ccccc1NC(=O)N(CCN1CCCC1)Cc1cc2cc(C)ccc2[nH]c1=O,-64.8
19,Cc1ccc(C)n1CCN1CCN(C(=O)CC#N)CC1,16.3
20,Cc1ccc(CN(C)C(=O)C2CCC(=O)N(C3CCCCCC3)C2)cc1 (centres unmarked),7.71
21,Cc1c(NC(=O)Cc2ccccc2)cccc1C(=O)NN1C(=O)c2ccccc2C1=O,-10.2
22,CCOC(=O)c1[nH]c(C)c(/C(O)=C2\C(=O)C(=O)N(CCCN(C)C)C2c2cccnc2)c1C (centres unmarked),4.27
23,C=CCN(CC=C)C(=O)c1ccc(OC2CCN(Cc3ccccn3)CC2)cc1,-9.67
24,CCN(CC)S(=O)(=O)c1ccc(OC)c(NC(=O)c2ccc([N+](=O)[O-])cc2)c1,-34.9
25,COc1ccc(C(=O)N2CCCC2)cc1,-2.88
26,COC(=O)C1=C(N)N(c2ccccc2C(F)(F)F)C2=C(C(=O)CCC2)C1c1ccc2c(c1)OCO2 (centres unmarked),20.5
